Test [1] is described as follows: Quantitative High-Throughput drug screen in 47 multiple myeloma cell lines against the NCATS MIPE library collection: KMS28PE_JCRB cell viability assay (AID 1918983). Note: nearly all actives have a fitted effect of over 35% in size. In short, it runs like this: (§1)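 500 cells/well per myeloma line exposed to pinned MIPE 4.0 compounds for 48 h at 37 °C, 5% CO2. Viability read as ATP by CellTiter-Glo luminescence, normalised to DMSO-only (100%) and media-only (0%) wells.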

Test [2] can be described thus: Quantitative High-Throughput drug screen in 47 multiple myeloma cell lines against the NCATS MIPE library collection: L363_DSMZ cell viability assay (AID 1918984). Note: nearly all actives have a fitted effect of over 40% in size. In short, it runs like this: as §1
A short description of test [3]: Quantitative High-Throughput drug screen in 47 multiple myeloma cell lines against the NCATS MIPE library collection: KMS34_JCRB cell viability assay (AID 1918985). Note: nearly all actives have a fitted effect of over 40% in size. In short, it runs like this: as §1
Test [4] can be described thus: Quantitative High-Throughput drug screen in 47 multiple myeloma cell lines against the NCATS MIPE library collection: OCIMY7_PLB cell viability assay (AID 1918987). Note: nearly all actives have a fitted effect of over 65% in size. Conditions: OCI-MY7 myeloma viability, CellTiter-Glo ATP, 48 h; viability (% of DMSO): at 45.8 µM (top of the series). In outline: as §1
The nature of test [5]: Quantitative High-Throughput drug screen in 47 multiple myeloma cell lines against the NCATS MIPE library collection: OCIMY5_PLB cell viability assay (AID 1918988). Note: nearly all actives have a fitted effect of over 65% in size. In outline:
as §1

Test [6] is described as follows: Quantitative High-Throughput drug screen in 47 multiple myeloma cell lines against the NCATS MIPE library collection: OPM1_PLB cell viability assay (AID 1918989). Note: nearly all actives have a fitted effect of over 40% in size. In short, it runs like this: as §1
The nature of test [7]: Quantitative High-Throughput drug screen in 47 multiple myeloma cell lines against the NCATS MIPE library collection: SKMM1_PLB cell viability assay (AID 1919863). Note: nearly all actives have a fitted effect of over 35% in size. Conditions: SKMM1 myeloma viability, CellTiter-Glo ATP, 48 h; viability: hits give low values. In short, it runs like this:
as §1

Test [8] is described as follows: Quantitative High-Throughput drug screen in 47 multiple myeloma cell lines against the NCATS MIPE library collection: U266_ATCC cell viability assay (AID 1919864). Note: nearly all actives have a fitted effect of over 35% in size. In short, it runs like this: as §1
A short description of test [9]: Quantitative High-Throughput drug screen in 47 multiple myeloma cell lines against the NCATS MIPE library collection: XG6_PLB cell viability assay (AID 1919865). Note: nearly all actives have a fitted effect of over 40% in size. In short, it runs like this: as §1
A short description of test [10]: Quantitative High-Throughput drug screen in 47 multiple myeloma cell lines against the NCATS MIPE library collection: LP1_DSMZ cell viability assay (AID 1918982). Note: nearly all actives have a fitted effect of over 35% in size. In outline: as §1

Molecules are shown by their SMILES. Inconclusive results are not listed. Unmarked numbers belong to inactive results. The source made the active and inactive calls. Calls come from the whole dose curve; as a rule, active = well fitted cell-killing curve with a large enough effect; inconclusive = small, poorly fitted or top-dose-only effect, or effect the other way; inactive = no such curve, though single readings can be large or run the other way.
Potency is the fitted concentration of half-maximal effect.

With `C=CCNc1c(O)cc2c(O)c1C[C@@H](C)C[C@H](OC)[C@@H](O)[C@@H](C)C=C(C)[C@H](OC(N)=O)[C@@H](OC)C=CC=C(C)C(=O)N2`, the Potency in test [1] is 0.418 µM (active); in test [2] it was 0.0332 µM (active); in [3], 0.296 µM (active); in [4], 0.209 µM (active); in [5], 0.235 µM (active); in test [6], 0.526 µM (active). For the same compound, the results for the Potency in [7], in test [8] and in test [9] were 0.264 µM (active), 0.418 µM (active) and 1.05 µM (active), respectively.
Consider `CN(C)CC(=O)N1CCC(c2ccc(NC(=O)c3ncc(C#N)[nH]3)c(C3=CCCCC3)c2)CC1`, for which the Potency entry in test [10] and in [3] was “inactive” throughout. Besides, the Potency in test [4] is 9.35 µM (active); in test [5] it was 26.4 µM (active); in [6], 20.9 µM (active); in test [8] it was 8.33 µM (active); in test [9], 18.7 µM (active).
Turning to `NC1=N[C@H]2[C@H](CS[C@H]2CCCCC(=O)O)N1`, the Potency entry in test [10], in test [2], in test [3], in test [5], in test [6] and in test [8] was “inactive” in each case. Further, in test [9], the Potency entry is “inactive”.
Consider `CC(=O)O[C@H]1C[C@@H]2CC[C@H]3[C@H]4C[C@H]([N+]5(C)CCCCC5)[C@@H](OC(C)=O)[C@@]4(C)CC[C@@H]3[C@@]2(C)C[C@H]1[N+]1(C)CCCCC1`, for which the Potency entry in [10], in test [2], in [3] and in [9] was “inactive” throughout. Moreover, the Potency in test [8] is 23.5 µM (active).
For the compound `CCOC(=O)[C@@H](N)Cc1ccc(-c2cc(O[C@H](c3ccc(Cl)cc3-n3ccc(C)n3)C(F)(F)F)nc(N)n2)cc1`, the Potency in test [1] was 20.9 µM (active); in test [2], 10.5 µM (active); in test [3], 16.6 µM (active); in [4], 11.8 µM (active); in test [5] it was 18.7 µM (active); in test [6] it was 23.5 µM (active). Also, the results for the Potency in test [7], in test [8] and in test [9] were 23.5 µM (active), 23.5 µM (active) and 16.6 µM (active), respectively.
Consider `COc1cc(C[C@@H](CO)[C@H](CO)Cc2ccc(O)c(OC)c2)ccc1O`, for which the Potency entry in test [1] and in test [3] was “inactive” throughout. For the same compound, the Potency in test [2] was 5.9 µM (active); in test [4], 1.05 µM (active); in test [5], 0.332 µM (active); in test [6], 0.935 µM (active); in [8] it was 0.469 µM (active); in test [9] it was 0.209 µM (active). Moreover, the viability in test [7] is 127%.
On to `COc1ccc([C@@H]2CNC(=O)C2)cc1OC1CCCC1`, for which the Potency entry in test [10] was “inactive”. The Potency in test [6] was 8.33 µM (active); in [8], 1.18 µM (active); in test [9], 1.32 µM (active).
Turning to `CCCCCN=C(N)NN=Cc1c[nH]c2ccc(OC)cc12`, the Potency is 10.5 µM (active) in test [1]; 2.09 µM (active) in [2]; 7.43 µM (active) in [3]; 2.96 µM (active) in test [4]; 3.72 µM (active) in [5]; 11.8 µM (active) in test [6].
For `CC(=O)NC(CS)C(=O)O` (stereo not given), the Potency entry in test [10], in [3], in test [6] and in test [9] was “inactive” each time.
`CC(C)OC(=O)[C@H](C)N[P@](=O)(OC[C@H]1O[C@@H](n2ccc(=O)[nH]c2=O)[C@](C)(F)[C@H]1O)Oc1ccccc1`: the Potency entry in [10], in test [3], in test [6] and in test [8] was “inactive” in each case. In [7], the viability was 127%.
On to `C[C@@]12C(=O)OC(=O)[C@@]1(C)C1CCC2O1`, for which the Potency in test [1] was 2.35 µM (active); in test [2] it was 3.72 µM (active); in test [3], 0.833 µM (active); in test [4], 0.743 µM (active); in test [5], 2.96 µM (active); in [6] it was 0.372 µM (active). Further, the Potency is 7.43 µM (active) in [7], 1.66 µM (active) in [8] and 4.18 µM (active) in test [9].
With `OCC(O)C(O)C(O)CO` (stereo not given), the Potency result in test [10], in test [2], in test [3], in [4], in test [6] and in test [9] was “inactive” each time.
For the compound `CC(=O)N1CCN(c2ccc(OCc3nn(C)c(C)c3-c3cccc4c(CCCOc5cccc6ccccc56)c(C(=O)O)n(Cc5cccnc5)c34)cc2)CC1`, the Potency is 16.6 µM (active) in test [1]; 1.18 µM (active) in [2]; 18.7 µM (active) in test [3]; 0.001 µM (active) in test [4]; 0.118 µM (active) in [5]; 0.469 µM (active) in test [6]. Also, the Potency in test [7] was 20.9 µM (active); in test [8], 0.526 µM (active).
Regarding `C[C@H](NC(=O)C(C#N)=Cc1cccc(Br)n1)c1ccccc1`, the Potency in test [1] is 3.72 µM (active); in test [2], 11.8 µM (active); in test [3], 7.43 µM (active); in test [4], 0.743 µM (active); in test [5], 2.64 µM (active); in test [6] it was 2.09 µM (active). For the same compound, the Potency is 3.72 µM (active) in test [7], 6.62 µM (active) in [8] and 2.35 µM (active) in [9].
Take `O=[N+]([O-])c1cn2c(n1)OC[C@@H](OCc1ccc(OC(F)(F)F)cc1)C2`: the Potency result in [10], in test [3], in test [5] and in test [6] was “inactive” in each case. In [8], the Potency is 18.7 µM (active).
Turning to `CN(C)CC[C@H](c1ccc(Cl)cc1)c1ccccn1`, the Potency result in test [10] and in test [3] was “inactive” in each case.
Turning to `Cc1noc(-c2ccc(CSCCC(=O)O)cc2)c1NC(=O)OC(C)c1ccccc1Cl` (stereo not given), the Potency entry in test [10], in test [3], in test [6] and in test [8] was “inactive” each time. For the same compound, the viability in test [7] was 124%.
With `CC(C)n1cnc2c(NCCc3ccc(O)cc3)nc(-c3csc4ccccc34)nc21`, the Potency in [10] is 16.6 µM (active); in test [4], 7.43 µM (active); in [5] it was 1.66 µM (active); in [6] it was 23.5 µM (active); in test [7], 20.9 µM (active); in test [8] it was 2.35 µM (active). The Potency in test [9] was 3.72 µM (active).
In the case of `CC[C@H]1OC(=O)[C@H](C)[C@@H](O[C@H]2C[C@@](C)(OC)[C@@H](O)[C@H](C)O2)[C@H](C)[C@@H](O[C@@H]2O[C@@H](C)C[C@H](N(C)C)[C@@H]2O)[C@](C)(O)C[C@@H](C)C(=O)[C@H](C)[C@@H](O)[C@]1(C)O`, the Potency result in [10], in test [2], in test [5] and in [6] was “inactive” each time.

Values taken from PubChem BioAssay (NCATS).
